# Only some compounds are listed: those with a hit (about 10% of all), similar ones and a draw of the others.
# RORg inh = qHTS for inhibitors of ROR gamma transcriptional activity. Nuclear receptor ROR-gamma (Mus musculus), P51450. Drosophila S2 Gal4-RORgamma UAS-luciferase reporter, 20 h. Potency, µM (series often up to 53.6 µM), inactives show top-dose activity change, negative = inhibition, most hits filed as inhibitors. 5.4% of 310,000 active. AID 2551, 2010; further: on the % scale 0 is the no-effect control and ±100 the full control effect; nearly all actives have a fitted effect of over 60% in size
# Target sequence (P51450 whole entry, looked up, the tested form may be a part): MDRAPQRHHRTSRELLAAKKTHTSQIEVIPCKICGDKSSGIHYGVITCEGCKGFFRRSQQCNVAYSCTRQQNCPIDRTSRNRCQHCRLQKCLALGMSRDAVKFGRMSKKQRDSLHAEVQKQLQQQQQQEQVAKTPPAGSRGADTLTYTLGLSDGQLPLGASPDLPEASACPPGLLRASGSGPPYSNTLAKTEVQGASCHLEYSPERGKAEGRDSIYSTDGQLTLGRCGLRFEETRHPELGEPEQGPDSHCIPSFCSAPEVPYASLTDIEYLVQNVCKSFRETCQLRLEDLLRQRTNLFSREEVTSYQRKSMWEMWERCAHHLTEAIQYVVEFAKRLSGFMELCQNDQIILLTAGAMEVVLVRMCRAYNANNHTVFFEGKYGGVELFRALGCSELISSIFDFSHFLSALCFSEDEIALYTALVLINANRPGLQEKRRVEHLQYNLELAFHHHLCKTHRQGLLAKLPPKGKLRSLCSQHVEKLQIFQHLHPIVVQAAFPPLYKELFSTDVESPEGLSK
#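 Stable Schneider cell line, Gal4 DNA-binding domain fused to ROR gamma, UAS-luciferase. Cmpd 1 hr RT → CuSO4 700 uM final → 20 hr RT → luciferase reagent 10 min → luminescence.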
# ELG1 DNA repair = qHTS screen for small molecules that inhibit ELG1-dependent DNA repair in human embryonic kidney (HEK293T) cells expressing luciferase-tagged ELG1. HEK293T ELG1-luciferase reporter, luminescence, 16 h; DNA damage induced by 5-fluorouridine. 2.3% of 330,000 active. AID 504467, 2011. Potency, µM (doses to about 46.1 µM), for the others: top-dose activity change, negative = inhibition, hits mostly inhibitors; further: on the % scale 0 is the no-effect control and ±100 the full control effect; nearly all actives have a fitted effect of over 55% in size
#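 In this reporter screen, reduction of luminescence relative to DMSO vehicle indicated activity. Compounds and 5-fluorouridine were added together to 2,000 cells per well, incubated for 16 hr at 37 °C, then developed with ONE-Glo.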
# SW480 rerep = A quantitative high throughput screen for small molecules that induce DNA re-replication in SW480 colon adenocarcinoma cells; SW480 DNA re-replication, Hoechst DNA content imaging, 48 h; Potency, µM (top dose mostly 46.1 µM), without a hit: at the highest dose re-replication activation, most hits filed as activators; 1.8% of 340,000 active; further: % of control where 0% means no effect; nearly all actives have a fitted effect of over 55% in size
#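 Readout is total intensity of Hoechst-stained nuclei, excited at 405 nm and collected at 500-530 nm. Compound treatment lasted 48 hr at 37 C in 5% CO2 before staining.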
# VP16 counter = VP16 counterscreen qHTS for inhibitors of ROR gamma transcriptional activity; Potency, µM (series often up to 53.6 µM), inactives show at the highest dose activity, negative = inhibition, actives largely listed as inhibitors; 3.5% of 310,000 active; AID 2546, 2010; Drosophila S2 Gal4-VP16 UAS-luciferase, luminescence, 20 h;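 further: Gal4-VP16 expression switched on by copper sulfate through the metallothionein promoter; on the % scale 0 is the no-effect control and ±100 the full control effect; nearly all actives have a fitted effect of over 50% in size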
# MCF10A rereplic = A quantitative high throughput screen for small molecules that induce DNA re-replication in MCF 10a normal breast cells. MCF 10A DNA re-replication, Hoechst nuclear intensity, 48 h. Potency, µM (top dose mostly 46.1 µM), for inactives: at the top dose activity, positive = re-replication, most hits filed as activators. 2.9% of 350,000 active; further: % of control where 0% means no effect; nearly all actives have a fitted effect of over 50% in size
# * marks the source's active call; other numbers are inactive results; ? = inconclusive; / = no result given; [ ] = remark or other dose. The call rests on the fitted dose curve; in most records, active means well fitted curve in the direction sought with a large enough effect; inconclusive means small, poorly fitted or top-dose-only effect, or another doubt; inactive means no such curve, though single readings can be large; an effect the other way counts as inactive or inconclusive. Potency means the concentration at half of the fitted maximal effect.
SMILES,RORg inh,ELG1 DNA repair,SW480 rerep,VP16 counter,MCF10A rereplic
COC(=O)C1=CN(C2CCCCC2)C=C(C(=O)OC)C1c1ccc2c(c1)OCO2,1.5%,6.9%,7.31µM*,1.8%,13µM*
COc1ccc(Cn2c(=O)[nH]c3cc(C(=O)N4CCN(c5ccccn5)CC4)ccc3c2=O)cc1,-18.0%,?,5.7%,-3.2%,2.1%
COC(=O)C1(Cc2ccc3c(c2)CCC3)Cc2ccc3c(c2C1=O)CCC3 (stereo unspecified),/,/,?,/,9.2µM*
COc1ccc(Nc2ncc(C(=O)N3CCN(c4ccc(F)cc4)CC3)c3ccccc23)cc1,?,20.6µM*,-4.2%,5.2%,13.2%
COc1ccc(-n2nc3cc(C)c(NC(=S)NC(=O)c4ccccc4C)cc3n2)cc1,3.16µM*,?,10.8%,?,3.66µM*
CCC(=O)Nc1nc2ccccc2n1Cc1ccc(C)cc1,0.398µM*,-8.1%,0.3%[9.22 µM],0.891µM*,18.0%
CCOC(=O)C1=C(C)N(CC)C(=S)NC1c1ccc(Cl)cc1 (stereo unspecified),7.08µM*,-5.9%,-3.2%,6.31µM*,17.1%
CNC(C)C#Cc1c(-c2cc(OC)c(OC)c(OC)c2)noc1C (stereo unspecified),-2.8%,?,9.6%,-9.6%,-7.2%
COc1ccc(Cc2n[nH]c(=S)o2)cc1,9.3%,5.3%,5.1%,-1.7%,-0.9%
Cc1ccc(Cn2cc(SCC(=O)Nc3nccs3)c3ccccc32)cc1,-42.7%,?,13.1%,-15.4%,-1.1%
Cc1ccc(C)c(C2=NNC(=NCc3ccccc3)SC2)c1,7.94µM*,?,?,?,23.1µM*
COc1ccc(-n2nc(C(=O)NCC(=O)Nc3cc(OC)c(OC)c(OC)c3)c3ccccc3c2=O)cc1OC,-19.7%,2.31µM*,-17.9%,-12.1%,19.7%
Cc1ccccc1-c1ocnc1C(=O)Nc1ccccc1NC(=O)c1ccccn1,2.24µM*,?,?,7.08µM*,?
COc1ccc(NCc2nc3ccccc3n2C)cc1,?,?,-8.3%,-9.0%,18.4%
S=c1[nH]nc(-c2cccnc2)n1C1CCCCC1,?,13.1%,-4.9%,?,12.3%
C=Cc1ccc(C2=CC(=O)C[C@H](c3ccc(OC)cc3)C2)cc1,/,?,4.5%,/,17.8%
CC(NC(=O)c1ccc2ccccc2n1)c1ccc(S(N)(=O)=O)cc1 (stereo unspecified),3.1%,?,-3.4%,-0.6%,-5.8%
NNC(=O)c1ccc(O)cc1O,1.26µM*,?,-0.1%,3.16µM*,1.9%
CC1=NN(C(=O)Cn2nc([N+](=O)[O-])c(Br)c2C)C(O)(C(F)(F)F)C1 (stereo unspecified),10µM*,6.2%,1.7%,?,4.8%
COc1ccc(C(C(=O)NC2CCCCC2)N(C(=O)c2cccs2)c2ccc3c(c2)OCO3)cc1 (stereo unspecified),11.0%,-0.9%,4.3%,-13.9%,?
CC(C)=CCC/C(C)=C/CO/N=C1/C[C@@H](O)[C@@H](O)[C@@H]2[C@@H]3C(=O)N(Cc4ccccc4)C(=O)[C@H]3CC[C@@H]12,-5.8%[10 µM],/,/,-1.5%[10 µM],/
O=c1[nH]c(C2CCN(S(=O)(=O)c3ccc(S(=O)(=O)NC4CC4)cc3)CC2)nc2c1nnn2Cc1ccccc1,42.9%,18.3µM*,-29.1%,0.6%,?
CC(C)(C)NNC(=S)Nc1cccc(F)c1,0.631µM*,-26.9%,13.9%,3.55µM*,?
Cn1c(N)c(C(=O)CSc2nc(C3CC3)n(-c3ccccc3)n2)c(=O)n(C)c1=O,/,-11.8%,-5.4%,/,0.4%
O=C(CNC(=O)c1ccc(Cl)cc1)NC1CCCCC1,3.6%,5.4%,8.2µM*,-9.6%,0.7%
SMILES,RORg inh,ELG1 DNA repair,SW480 rerep,VP16 counter,MCF10A rereplic
COc1ccc(CNc2nc3ccccc3n2C)c(OC)c1,27.4%,?,-3.8%,-7.8%,0.9%
O=C(NC1CCCCC1)c1cc(-c2cccc(Cl)c2)on1,42.8%,?,-13.5%,27.0%,?
CCOc1ccc(NS(=O)(=O)c2ccc(C(=O)N(C)CCc3ccc(OC)c(OC)c3)cc2)cc1,?,?,0.5%,7.08µM*,-2.8%
COc1ccc(-n2c(=O)c(-c3cccs3)nc3cnc(N4CCNCC4)nc32)cc1,?,/,/,10µM*,/
C=CCNC(=O)CN1C(=O)C2C3c4ccccc4C(c4ccccc43)C2C1=O (stereo unspecified),-19.7%,-1.5%,-9.5%,-12.4%,-0.9%
O=C(O)c1ccc2c(c1)C(=O)N(N1C(=O)c3ccccc3C1=O)C2=O,29.2%,12.4%,-4.5%,-3.0%,-5.4%
O=C(C1CCC(CNc2c(N3CCCCC3)c(=O)c2=O)CC1)N1CCc2ccccc2C1 (stereo unspecified),14.6%,?,-2.1%,-3.3%,7.6%
COc1ccc(C)cc1Cn1nnc2ccccc21,/,10.7%,12.4%[9.22 µM],/,11.1%
CCOC(=O)CCc1c(C)c2ccc(OCc3cc([N+](=O)[O-])ccc3OC)c(C)c2oc1=O,22.5%,8.6%,-7.2%,-9.4%,?
Oc1ccc(N2CCN(c3ncnc4sc5c(c34)CCC5)CC2)cc1,-9.4%,?,?,0.6%,13µM*
Cc1cccc(-n2ncc3c2CCCC3NC(=O)C2(C(N)=O)CC2)c1C (stereo unspecified),?,-2.7%,4.6%,7.94µM*,4.9%
O=C(O)CCn1cc(C2CC(c3ccccc3)=NN2c2ccccc2)c(-c2ccccc2)n1 (stereo unspecified),31.9%,12.4%,23.1µM*,9.1%,11.6µM*
Fc1ccc(-c2n[nH]c(=S)n2Cc2ccccc2)cc1,2.82µM*,0.4%,5.5%,11.2µM*,10.0%
NC(CSC(c1ccccc1)(c1ccccc1)c1ccccc1)C(=O)O (stereo unspecified),/,/,6.51µM*,/,6.51µM*
Cc1nc2ccccc2n1Cc1ccccc1,0.5%[1.91 µM],?,-3.1%,?,-0.5%
CCN(CC)CCN1C(=O)C(O)=C(C(C)=O)C1c1ccccc1[N+](=O)[O-] (stereo unspecified),5.8%,-10.1%,?,-6.6%,20.6µM*
Cn1c(NCCCO)nc2c(c1=O)C1(CCCCC1)Cc1ccccc1-2,?,-5.3%,0.2%,?,18.4µM*
COC(=O)/C=C1\N/C(=N\c2nc(C)cc(C)n2)N(c2ccc(Cl)cc2)C1=O,-41.2%,-0.7%,4.5%,6.2%,-1.4%

# Screening results (PubChem BioAssay)
